The results in this text go back to PubChem BioAssay (EPA / NIEHS).

Each structure is given as a SMILES string. Records with an inconclusive call do not appear. Active and inactive are the calls of the source. The calls were made as follows, unless noted: active = hit-call score of the fitted dose curve at least 0.9, where 1 is the maximum; inactive = score below 0.9.

The nature of test [1]: BSK_3C_SRB: Viability Assessment in the BioMAP Diversity Plus: 3C Assay (AID 2283023).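 Also: fitted both ways against DMSO so a hit may be signal rise or drop.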 The note with it: primary human endothelial cells (HUVEC). In short, it runs like this:
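Human umbilical vein endothelial cells in the 3C system, treated 24 h. Total protein measured by 0.1% sulforhodamine B staining after 10% TCA fixation, read at 560 nm; bidirectional fit versus DMSO.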

Read-out in test [2]: Matrix Metallopeptidase 1 (MMP1), MMP1 (gene 4312)
Kind of test: BSK_BE3C_MMP1: BioMAP Diversity Plus: BE3C Assay for Matrix Metallopeptidase 1 (MMP1) Biomarker Activity (AID 2283024). Conditions: primary human bronchial epithelial cells; actives raise or lower the signal. Summed up: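 Dose cells, wait 24 h, run MMP1 ELISA; cells are human bronchial epithelial primaries. Both increases and decreases relative to DMSO counted.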

The nature of test [3]: BSK_3C_Vis: BioMAP Diversity Plus: 3C Assay for Morphology Visualization (AID 2283025).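 Also: fitted both ways so gain or loss versus DMSO counts.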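 As to AC50: light microscopy image of cell morphology used as background control.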 Conditions: primary human endothelial cells (HUVEC). In short, it runs like this:
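Endothelial cells from human umbilical vein were treated with test chemicals for 24 h and inspected by light microscopy for changes in cell conformation.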

Read-out in test [4]: Pselectin, SELP (gene 6403)
Briefly: BSK_4H_Pselectin: BioMAP Diversity Plus: 4H Assay for Pselectin Biomarker Activity (AID 2283026). Conditions: primary human endothelial cells (HUVEC); actives raise or lower the signal. Summed up: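 Human vascular endothelium from umbilical vein; P-selectin measured by ELISA at 24 h post-dose, with cytotoxicity checked by sulforhodamine B total-protein staining in parallel cultures (0.1% SRB after 10% TCA fixation, read at 560 nm).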

Test [5] is described as follows: BSK_4H_SRB: Viability Assessment in the BioMAP Diversity Plus: 4H Assay (AID 2283027).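 Also: cells exposed to compound for 24 h before staining.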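 As to AC50: curves fitted both ways versus DMSO so AC50 may be loss or gain.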 The note with it: primary human endothelial cells (HUVEC). Summed up: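 Human umbilical vein endothelial cells were dosed with chemical and, after 24 h, fixed with 10% TCA, stained with 0.1% sulforhodamine B, and read at 560 nm to give total protein as a cytotoxicity measure. Bidirectional fitting relative to DMSO control.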

Test [6] is described as follows: BSK_BE3C_SRB: Viability Assessment in the BioMAP Diversity Plus: BE3C Assay (AID 2283028).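 As to AC50: fitted both ways so AC50 may mark signal gain or loss versus DMSO.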 Conditions: primary human bronchial epithelial cells. Summed up:
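Human bronchial epithelial primary cells in confluent culture, 24 h after chemical dosing; total protein by 0.1% SRB staining after 10% TCA fixation, read at 560 nm. Bidirectional fitting versus DMSO baseline.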

Read-out in test [7]: Urokinase-type plasminogen activator receptor (uPAR), PLAUR (gene 5329)
Kind of test: BSK_4H_uPAR: BioMAP Diversity Plus: 4H Assay for Urokinase-type plasminogen activator receptor (uPAR) Biomarker Activity (AID 2283030). The note with it: primary human endothelial cells (HUVEC); actives raise or lower the signal. Summed up:
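Human umbilical vein endothelial cells in the 4H system, 24 h after chemical dosing. Cell-surface uPAR measured by ELISA, fitted in both directions versus DMSO; cytotoxicity checked by SRB total protein in parallel cultures.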

Read-out in test [8]: Vascular endothelial growth factor receptor 2 (Homo sapiens) (UniProt P35968)
Briefly: BSK_4H_VEGFRII: BioMAP Diversity Plus: 4H Assay for Vascular endothelial growth factor receptor 2 (VEGFR2) Biomarker Activity (AID 2283031). The note with it: primary human endothelial cells (HUVEC); actives raise or lower the signal. Summed up:
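Primary human umbilical vein endothelial cells (4H system), 24 h exposure; cell-surface VEGFR2 measured by ELISA. Bidirectional fitting versus DMSO; cytotoxicity checked in parallel by SRB total-protein staining.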

Read-out in test [9]: Human Leukocyte Antigen - DR isotype (HLADR), HLA-DRA (gene 3122)
Kind of test: BSK_BE3C_HLADR: BioMAP Diversity Plus: BE3C Assay for Human Leukocyte Antigen - DR isotype (HLADR) Biomarker Activity (AID 2283032). The note with it: primary human bronchial epithelial cells; actives raise or lower the signal. In short, it runs like this: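 Signal came from an ELISA for HLA-DR in human bronchial epithelial primary cells harvested 24 h after treatment; gain- and loss-of-signal fitting used DMSO controls as reference.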

Read-out in test [10]: Vascular cell adhesion molecule 1 (VCAM1), VCAM1 (gene 7412)
Briefly: BSK_4H_VCAM1: BioMAP Diversity Plus: 4H Assay for Vascular cell adhesion molecule 1 (VCAM1) Biomarker Activity (AID 2283033).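 As to outcome: cell-surface VCAM-1 protein measured by ELISA.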 The note with it: primary human endothelial cells (HUVEC); actives raise or lower the signal. In short, it runs like this: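 Endpoint derived from bidirectional fitting against DMSO controls of VCAM-1 ELISA signal in umbilical vein endothelial cells sampled at 24 h following treatment.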

Read-out in test [11]: Interferon-gamma inducible Protein 10 (IP10), CXCL10 (gene 3627)
Kind of test: BSK_BE3C_IP10: BioMAP Diversity Plus: BE3C Assay for Interferon-gamma inducible Protein 10 (IP10) Biomarker Activity (AID 2283034). Conditions: primary human bronchial epithelial cells; actives raise or lower the signal. Summed up:
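Using primary human bronchial epithelial cultures, the assay captures IP-10 by ELISA one day (24 h) after exposure. Parallel SRB staining of total protein flags overt cytotoxicity. Fits run bidirectionally relative to DMSO.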

Read-out in test [12]: Monokine induced gamma interferon (MIG), CXCL9 (gene 4283)
Briefly: BSK_BE3C_MIG: BioMAP Diversity Plus: BE3C Assay for Monokine induced gamma interferon (MIG) Biomarker Activity (AID 2283035). Conditions: primary human bronchial epithelial cells; actives raise or lower the signal. In short, it runs like this:
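ELISA read-out of MIG in human lung bronchial epithelial primary cultures, 24 h post-dosing. Bidirectional curve fit vs DMSO baseline.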

Read-out in test [13]: Transforming growth factor beta 1 (TGFb1), TGFB1 (gene 7040)
Kind of test: BSK_BE3C_TGFb1: BioMAP Diversity Plus: BE3C Assay for Transforming growth factor beta 1 (TGFb1) Biomarker Activity (AID 2283036;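 also: TGF-b1 protein level measured by ELISA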). The note with it: primary human bronchial epithelial cells; actives raise or lower the signal. Summed up:
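In this human primary bronchial epithelial system, an ELISA quantified TGF-b1 one day after dosing. Endpoint changes in either direction were fitted relative to DMSO.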

Read-out in test [14]: urokinase plasminogen activator (uPA), PLAU (gene 5328)
Briefly: BSK_BE3C_uPA: BioMAP Diversity Plus: BE3C Assay for urokinase plasminogen activator (uPA) Biomarker Activity (AID 2283038).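 Also: uPA protein level quantified by ELISA in cell cultures; uPA read one day after compound addition.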 Conditions: primary human bronchial epithelial cells; actives raise or lower the signal. In short, it runs like this: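 Primary human bronchial epithelial cells, uPA measured by ELISA 24 h after dosing. Bidirectional change relative to DMSO; cytotoxicity checked in parallel cultures by sulforhodamine B total-protein staining.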

Read-out in test [15]: Urokinase-type plasminogen activator receptor (uPAR), PLAUR (gene 5329)
Kind of test: BSK_BE3C_uPAR: BioMAP Diversity Plus: BE3C Assay for Urokinase-type plasminogen activator receptor (uPAR) Biomarker Activity (AID 2283039).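 Also: cells exposed to compound for one day before measurement.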 The note with it: primary human bronchial epithelial cells; actives raise or lower the signal. In short, it runs like this:
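A uPAR ELISA serves as the readout, taken 24 h after treating primary human bronchial epithelial cells. Responses in either direction are fitted against DMSO, which defines baseline activity.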

Read-out in test [16]: Interleukin-6 (IL6), IL6 (gene 3569)
Briefly: BSK_CASM3C_IL6: BioMAP Diversity Plus: CASM3C Assay for Interleukin-6 (IL6) Biomarker Activity for (AID 2283040). The note with it: primary human coronary artery smooth muscle cells; actives raise or lower the signal.

Read-out in test [17]: Tissue plasminogen activator (tPA), PLAT (gene 5327)
Briefly: BSK_BE3C_tPA: BioMAP Diversity Plus: BE3C Assay for Tissue plasminogen activator (tPA) Biomarker Activity (AID 2283041).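 Also: tPA level quantified by ELISA one day after compound addition.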 Conditions: primary human bronchial epithelial cells; actives raise or lower the signal. In short, it runs like this:
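Bidirectional curve fitting relative to DMSO defined activity, with tPA detected by ELISA in chemically treated human bronchial epithelial primary cells at 24 hours.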

The target of test [18] is human Vitamin D Receptor (VDR), VDR (gene 7421) (UniProt P11473). Briefly: ATG_VDR_TRANS: Attagene TRANS-FACTORIAL HepG2 Assay for human Vitamin D Receptor (VDR) (AID 2283022; active = hit-call score of the fitted dose curve at least 0.9, where 1 is the maximum). Summed up: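 HepG2 cells were transiently transfected with GAL4-UAS reporter units and a chimeric VDR-Gal4 construct, then dosed for 24 hours. Reporter mRNA was quantified by RT-PCR, fluorescent labeling, HpaI digestion and capillary electrophoresis; gain of signal analysed vs DMSO.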

Read-out in test [19]: Thrombomodulin, THBD (gene 7056)
Kind of test: BSK_3C_Thrombomodulin: BioMAP Diversity Plus: 3C Assay for Thrombomodulin Biomarker Activity (AID 2283029). Conditions: primary human endothelial cells (HUVEC); actives raise or lower the signal. In short, it runs like this: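 Thrombomodulin ELISA, human primary HUVEC, 24 h post-dose; data fitted in both directions relative to DMSO.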

Sequence of human Vitamin D Receptor (VDR), VDR (gene 7421) (P11473 whole entry, looked up, the tested form may be a part): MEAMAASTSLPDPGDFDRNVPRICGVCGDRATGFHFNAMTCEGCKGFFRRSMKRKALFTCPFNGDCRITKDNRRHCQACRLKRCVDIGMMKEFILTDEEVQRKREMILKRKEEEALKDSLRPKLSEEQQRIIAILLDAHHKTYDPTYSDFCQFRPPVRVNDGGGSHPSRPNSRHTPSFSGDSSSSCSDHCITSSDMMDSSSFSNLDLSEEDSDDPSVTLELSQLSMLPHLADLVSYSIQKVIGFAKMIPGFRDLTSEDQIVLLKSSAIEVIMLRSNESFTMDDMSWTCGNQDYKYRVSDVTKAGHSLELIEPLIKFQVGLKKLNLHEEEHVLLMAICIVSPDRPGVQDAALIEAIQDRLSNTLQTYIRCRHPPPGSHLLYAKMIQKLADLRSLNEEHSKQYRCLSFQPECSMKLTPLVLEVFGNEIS

In the case of `C[C@]12C[C@H](O)[C@H]3[C@@H](CCC4=CC(=O)CC[C@@]43C)[C@@H]1CC[C@@H]2C(=O)CO`, the result in test [1], in test [2], in test [3], in test [4], in test [5] and in test [6] was inactive. Besides, the outcome in test [7], in test [8], in test [9], in test [10], in test [12] and in [13] was inactive. Besides, the result in [14], in [15] and in test [17] was inactive. Further, the AC50 in test [11] was 34.8 µM (active); in test [16] it was 0.447 µM (active).
With `COCCO`, the compound was called inactive in test [18], in test [1], in test [2], in test [3], in test [4] and in test [5]. In addition, the outcome in test [6], in [7], in [9], in test [10], in test [11] and in test [12] was inactive. Moreover, the outcome in [13], in [14], in test [15], in [16] and in test [17] was inactive.
Turning to `CC(=O)S[C@@H]1CC2=CC(=O)CC[C@]2(C)[C@H]2CC[C@@]3(C)[C@@H](CC[C@@]34CCC(=O)O4)[C@H]12`, the outcome in test [18], in test [2], in [3], in test [6], in test [7] and in test [8] was inactive. For the same compound, the result in test [9], in test [12], in test [13], in test [14], in test [15] and in [16] was inactive. In test [17], the outcome was inactive. The concentration at half-maximal activity (AC50) was 25.7 µM (active) in test [1], 32 µM (active) in test [5], 34.3 µM (active) in test [10] and 30.9 µM (active) in test [11].
In the case of `CCCOC(=O)c1ccc(C(=O)OCCC)nc1`, the result in test [1], in test [2], in [3], in [4], in test [5] and in test [6] was inactive. Besides, the result in [19], in [7], in test [8], in test [9], in test [10] and in test [11] was inactive. Moreover, the outcome in [12], in [13], in [14], in [15], in test [16] and in test [17] was inactive.
Regarding `COC(=O)c1cccc(C)c1S(=O)(=O)NC(=O)Nc1nc(OCC(F)(F)F)nc(N(C)C)n1`, the outcome in test [1], in [2], in test [3], in test [4], in [5] and in [6] was inactive. Further, the result in [19], in test [7], in test [8], in test [9], in [10] and in [11] was inactive. Further, the outcome in test [12], in test [13], in test [14], in [15], in [16] and in test [17] was inactive.
As to `CCN(Cc1c(F)cccc1Cl)c1c([N+](=O)[O-])cc(C(F)(F)F)cc1[N+](=O)[O-]`, the AC50 in test [1] is 11.8 µM (active); in test [3], 13.7 µM (active); in test [5], 12.6 µM (active); in test [6], 8.78 µM (active); in [10], 4.57 µM (active). Further, the result in [2], in test [4], in test [7], in test [8], in test [9] and in test [11] was inactive. Besides, the outcome in [12], in [13], in test [14], in [15], in test [16] and in [17] was inactive.
